Results taken from PubChem BioAssay (NCI).
The panel holds about 79,000 compounds, 15% with a hit somewhere; the sample as a whole holds those more often. Rule as the data show it: active = growth inhibition above about 70%; inactive = the rest.

Tests used:
[1] = NCI Yeast Anticancer Drug Screen. Data for the rad50 strain (AID 155);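 also: 0% = growth of vehicle-only cultures of the same strain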; settings: S. cerevisiae rad50 strain growth inhibition; at 50.0 µM; active compounds read high
Procedure, shortened: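 Genetically altered yeast (DNA repair pathway); compound treatment; growth inhibition vs vehicle ctrl.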

[2] = NCI Yeast Anticancer Drug Screen. Data for the mec2-1 strain (AID 157); settings: S. cerevisiae mec2-1 strain, at 50.0 µM, active compounds read high
Procedure, shortened: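 mec2-1 yeast strain, carrying an alteration in DNA damage repair or cell cycle control, was exposed to compounds; growth inhibition was measured relative to vehicle-treated controls.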

[3] = NCI Yeast Anticancer Drug Screen. Data for the sgs1 mgt1 strain (AID 161);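 also: 0% = growth of cultures given vehicle only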; settings: S. cerevisiae sgs1 mgt1 strain, at 50.0 µM, active compounds read high
Procedure, shortened: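 Growth of a repair-deficient yeast mutant was monitored after compound treatment and expressed as inhibition relative to vehicle-treated cultures.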

[4] = NCI Yeast Anticancer Drug Screen. Data for the cln2 rad14 strain (AID 165);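 also: 0% = growth equal to vehicle treated cultures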; settings: S. cerevisiae cln2 rad14 strain, at 50.0 µM, active compounds read high
Procedure, shortened: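 Yeast carrying cln2 and rad14 alterations (cell cycle control and DNA damage repair) were exposed to compounds. Growth inhibition was measured against vehicle-treated controls.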

[5] = NCI Yeast Anticancer Drug Screen. Data for the bub3 strain (AID 167); settings: S. cerevisiae bub3 mutant strain, at 50.0 µM, active compounds read high
Procedure, shortened: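 Yeast carrying a defined mutation is treated with each compound, and growth is compared with that of vehicle-exposed cells to give inhibition.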

[6] = NCI Yeast Anticancer Drug Screen. Data for the mlh1 rad18 strain (AID 175); settings: S. cerevisiae mlh1 rad18 strain growth inhibition; at 50.0 µM; active compounds read high
Procedure, shortened: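 Growth inhibition of the yeast strain was measured after compound exposure and expressed relative to vehicle-treated controls. The strain carries defined defects in DNA damage repair.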

Measured: growth inhibition

O=C(O)CCBr
inactive: [1] 8.1% | [2] -10.1% | [3] 44.5% | [4] 0% | [5] 6.5% | [6] 43.8%

CCC(C(=O)c1ccccc1)[n+]1ccccc1 (centres undefined)
inactive: [1] -4.55% | [2] -16% | [3] -6.7% | [4] -15.6% | [5] 13.2% | [6] 3.05%

CCCCCCC1C=CC(CCCCCCCC(=O)O)C(/C=C/CCCCCCCC(=O)O)C1CCCCCC (centres undefined)
inactive: [1] -10.7% | [2] -10.8% | [3] -10.3% | [4] 21% | [5] -25% | [6] 6.85%

CC1(C)OC(COCCOCCCCCO)C(COCCOCCCCCO)O1 (centres undefined)
inactive: [1] 7.1% | [2] 3.75% | [3] 6.2% | [4] 17.9% | [5] -3.05% | [6] 6.7%

NCCN(CCN)/[N+]([O-])=N/O
inactive: [1] 18.6% | [2] -0.2% | [3] 6.3% | [4] -1% | [5] 0.65% | [6] 16.9%

CN(C)c1c(F)c(F)c(N=Nc2ccccc2)c(F)c1F
inactive: [1] 0.75% | [2] -2.6% | [3] 1.15% | [4] -3.15% | [5] 16.8% | [6] -12.1%

O=C1c2cc3c(cc2C(=O)c2[nH]ncc21)OCO3
inactive: [1] 60.5% | [2] 30.4% | [3] 16.7% | [4] -20.2% | [5] 19.1% | [6] 17.2%

CCCCCCCCCCCCCCCC/C=C\CCCCCCCCCCCCCCCCC
inactive: [1] -7.8% | [2] -18.1% | [3] -0.85% | [4] 17.3% | [5] 2.25% | [6] -13.1%

CC1CC(Cc2ccccc2CC2CC(C)OC2=O)C(=O)O1 (centres undefined)
inactive: [1] 6.95% | [2] 12.6% | [3] -0.1% | [4] 10.8% | [5] 10.8% | [6] 22.9%

O=C(/C=C\c1ccc(Cl)cc1)c1ccccc1
inactive: [1] -23.1% | [2] -34.5% | [3] 15.3% | [4] -6.4% | [5] 12.7% | [6] 2.05%

O=C(NO)C(=O)Nc1ccc(Cl)cc1[N+](=O)[O-]
inactive: [1] 47% | [2] 28.4% | [3] 36.5% | [4] 42% | [5] 49.1% | [6] 44.7%

C/C(=C/C(=O)Nc1ccc2ccccc2c1)Nc1ccc2ccccc2c1
inactive: [1] -5.4% | [2] 6.65% | [3] 5.9% | [4] -8.95% | [5] 10.4% | [6] -15.1%

Cc1ccc(S(=O)(=O)C23N=NC(C)(C)C2N=NC3(C)C)cc1 (centres undefined)
inactive: [1] -10.8% | [2] -19.8% | [3] -6.9% | [4] -58% | [5] -46.6% | [6] 5.4%

O=C(/C=C/c1ccc2c(c1)OCO2)CC(=O)/C=C/c1ccc2c(c1)OCO2
inactive: [1] 3.5% | [2] 19.6% | [3] 11.3% | [4] 7.15% | [5] -4.3% | [6] -15.6%

CC(=O)OC1CCCCCCC1
inactive: [1] -13.2% | [2] 14.6% | [3] 15.5% | [4] -3.2% | [5] 19.5% | [6] 6.05%

CC1CC(=O)CCC2(C)C(OC(C)(C)C)CCC12 (centres undefined)
inactive: [1] 14.7% | [2] -1.75% | [3] -5.75% | [4] 9.15% | [5] 33.2% | [6] 21.1%

CS(=O)(=O)NCCBr
inactive: [1] -10.4% | [2] -3.5% | [3] 5.9% | [4] -22.4% | [5] -32% | [6] -10.9%

COC1=CC(=C(\C#N)c2ccc(Cl)cc2)/C=CC/1=N/O
inactive: [1] 20.1% | [2] 11.6% | [3] 3.85% | [4] -7.25% | [5] 5.75% | [6] 21.9%

N#CC(C(N)=O)C(CC(=O)c1ccccc1)c1ccccc1 (centres undefined)
inactive: [1] -7.65% | [2] -3.1% | [3] 13.3% | [4] 15.9% | [5] 19.2% | [6] -2.05%

COc1cc(/C=N/N2CN(C(C)C(=O)O)B(NCCC(C)C)N=C2N)cc(OC)c1 (centres undefined)
inactive: [1] 0.85% | [2] -10.4% | [3] 22% | [4] -3.7% | [5] 23.6% | [6] -6%

Cc1ccc(S(=O)(=O)C/C(=N\Nc2ccc([N+](=O)[O-])cc2[N+](=O)[O-])c2ccccc2)cc1
inactive: [1] 38.4% | [2] -9.45% | [3] 17.6% | [4] 12.4% | [5] -0.25% | [6] 18.7%

CSc1ccccc1N1C(=O)CSC1=S
inactive: [1] -7.8% | [2] 4.4% | [3] 41.5% | [4] 19.1% | [5] -4.1% | [6] 22.2%

COC(=O)c1csnn1
inactive: [1] 1.2% | [2] 10.8% | [3] 12.7% | [4] 8.5% | [5] 4.3% | [6] 10.2%

COC(=O)c1nc(=S)[nH]c(C(=O)OC)c1C(=O)c1cccc2ccccc12
inactive: [1] 8.6% | [2] 34.4% | [3] 4.35% | [4] -24.3% | [5] -5.5% | [6] 13.1%

CCOC(=O)C(=NNc1cc(OC)c(Cl)cc1OC)C(=O)OCC
inactive: [1] 8.25% | [2] -9.95% | [3] -7.4% | [4] -25.4% | [5] 1.7% | [6] 6.05%

CC(C)(C)NC(=O)c1cccc(C(=O)NC(C)(C)C)n1
inactive: [1] 3.3% | [2] -8% | [3] -0.3% | [4] -7.9% | [5] -13.3% | [6] -16.4%

CCOc1ccc(N=Nc2c(C)nc(N)nc2-c2ccccc2)cc1
inactive: [1] 20.1% | [2] -14.7% | [3] 4.1% | [4] -4.75% | [5] 35.4% | [6] 24.4%

COC(=O)Nc1c2ccccc2c(NC(=O)OC)c2ccccc12
inactive: [1] -7.15% | [2] 13% | [3] 19.7% | [4] -88.8% | [5] 23.1% | [6] 0.75%

O=C(SCc1ccccc1)C(O)c1ccccc1 (centres undefined)
inactive: [1] 1.95% | [2] 6.9% | [3] 15.7% | [4] -24.6% | [5] 19.3% | [6] 5.2%

Brc1cccc2c(SCCCCCCSc3c4ccccc4nc4c(Br)cccc34)c3ccccc3nc12
inactive: [1] 3.1% | [2] -16.1% | [3] -18.8% | [4] -52.5% | [5] -21% | [6] 5.85%

CCCC(=O)C1=CC(C(C)C)CCC1C (centres undefined)
inactive: [1] 12.6% | [2] -4.4% | [3] -4.05% | [4] -12.2% | [5] 1.15% | [6] 1%

O=C1OC(C(O)C(O)C(O)CO)C(O)C1O (centres undefined)
inactive: [1] -9.65% | [2] -29.9% | [3] -11.7% | [4] -40.2% | [5] 28.3% | [6] 4.65%

C/C(=N\NC(=O)c1ccncc1)c1cccc(Br)c1
inactive: [1] 12% | [2] 13.9% | [3] 5.35% | [4] 6.6% | [5] 5.35% | [6] 11.8%

CCOC(=O)C1C=NC([N+](=O)[O-])=C1Br (centres undefined)
inactive: [1] 0.15% | [2] 24.8% | [3] 13.4% | [4] -4.25% | [5] 18.4% | [6] 9.15%

O=C(CC(O)(C(F)(F)F)C(F)(F)F)c1cccs1
inactive: [1] 3.65% | [2] 15.4% | [3] 3.75% | [4] -34.9% | [5] -5.15% | [6] 7.5%

c1ccc(CCCCc2ccc(CCCCc3ccccc3)cc2)cc1
inactive: [1] 12.2% | [2] -3.55% | [3] -2.45% | [4] -6.35% | [5] -2.2% | [6] 6.1%

Cc1c(F)c(Br)c([N+](=O)[O-])c(C)c1[N+](=O)[O-]
inactive: [1] -7.15% | [2] 5.45% | [3] -8.8% | [4] -4.15% | [5] -1.2% | [6] -17.9%

C[N+](C)(C)Cc1cc2ccccc2c2ccccc12
inactive: [1] -23% | [2] -8.9% | [3] -18.8% | [4] -9.55% | [5] -8.35% | [6] 20.1%

N#CSC1CCCCC1SC#N (centres undefined)
inactive: [1] 11.3% | [2] 5.8% | [3] 7.35% | [4] -13.7% | [5] -2.55% | [6] 5.6%

CCN(CC)c1ccc(-c2ccccc2)cc1
inactive: [1] 28.1% | [2] 5.4% | [3] -8.45% | [4] -69.4% | [5] 2.9% | [6] 8.5%

Nn1c(Cc2ccccc2)n[nH]c1=O
inactive: [1] 10.2% | [2] -13.3% | [3] 12.2% | [4] 6.55% | [5] -9.4% | [6] -14.2%

CCOC(=O)c1c[nH]c2cc3c(cc2c1=O)CCS3
inactive: [1] -27.4% | [2] -57% | [3] -1.45% | [4] 3.95% | [5] 9% | [6] -7.35%

COc1cccc(C(=O)NNC(=O)c2cccc(OC)c2)c1
inactive: [1] -1.5% | [2] -15.9% | [3] -9.35% | [4] 9.55% | [5] -1.9% | [6] -1.85%

CCCCC(C(C)=O)C(=O)CC (centres undefined)
inactive: [1] 26.4% | [2] -25% | [3] 8.8% | [4] -23.2% | [5] -20.5% | [6] 13.1%
